High-throughput results: PubChem, National Center for Advancing Translational Sciences (NCATS)
CBFb-RUNX1 inh: qHTS Assay for Compounds Blocking the Interaction Between CBF-beta and RUNX1 for the Treatment of Acute Myeloid Leukemia | Runt-related transcription factor 1 (Homo sapiens) + Core-binding factor subunit beta … | AlphaScreen CBFb-His/RUNX1-biotin binding, biochemical | Potency, µM (series often up to 59.8 µM), without a hit: top-dose activity, negative = inhibition, hits mostly inhibitors | 230,000 tested, under 10 active; note: % of control where 0% means no effect
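Compounds were screened at multiple concentrations against a preformed CBF-beta(His)/RUNX1(biotin) complex (30 nM of each) for 15 min at room temperature, followed by 90 min with nickel and streptavidin beads and AlphaScreen reading.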
AT treatment: qHTS Assay for Identifying a Potential Treatment of Ataxia-Telangiectasia | AID 485349, 2010 | Potency, µM (highest dose often 57.5 µM), for inactives: at the top dose activation, usual class: activators | 0.19% of 320,000 active | F2112 A-T fibroblasts, KAP-1 phosphorylation AlphaLISA; neocarzinostatin DNA damage 30 min before lysis; note: potency is the fitted concentration of half-maximal effect; % of control where 0% means no effect; nearly all actives have a fitted effect of over 45% in size
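ATM-like activity read as KAP-1 phosphorylation via AlphaLISA donor/acceptor antibody pairs after lysis and 6 hr at 25C. Cells were ATM-null patient fibroblasts (F2112, hTERT), dosed 60 min, then exposed to the DSB inducer NCS for 30 min.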
IMPase Li inh: qHTS Assay for Identifying the Cell-Membrane Permeable IMPase Inhibitors: Potentiation with Lithium; Potency, µM (top dose mostly 59.4 µM), for inactives: at the top dose activity, negative = IMPase inhibition, most hits filed as inhibitors; CHO-M1 cells, IP1 TR-FRET (IP-One), carbachol + lithium; 0.35% of 210,000 active;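 note: IP1 builds up when IMPase is blocked and the TR-FRET signal falls; potency is the fitted concentration of half-maximal effect; plate controls were basal vehicle for no effect and high inhibitor control for full effect; nearly all actives have a fitted effect of over 50% in size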
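CHO-M1, 2000 cells/well, 16–30 h culture; cpd + low Li+, 30 min 37C; lysis with d2-IP1/Eu-anti-IP1 Ab, 10 min RT; TR-FRET 665/620 ratio and 620 channel; AC50 via Hill.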
PTAP TSG101 blk: qHTS Assay for Iinhibitors of HIV-1 Budding by Blocking the Interaction of PTAP/TSG101 | Tumor susceptibility gene 101 protein (Homo sapiens), Q99816 | Fluorescence polarization, FITC-PTAP peptide / Tsg101 binding | Potency, µM (series often up to 115 µM), for the others: at the top dose activity change, negative = inhibition, usual class: inhibitors | 340,000 tested, under 10 active; active = well fitted inhibition curve with a large enough effect in the main read-out, with a control signal flat, not every such curve was filed as active; inconclusive = small, poorly fitted or top-dose-only effect, or effect the other way, or a change in a side signal; inactive = no such curve, though single readings can be large or run the other way; note: potency is the fitted concentration of half-maximal effect; % of control where 0% means no effect
Target sequence (Q99816 whole entry, looked up): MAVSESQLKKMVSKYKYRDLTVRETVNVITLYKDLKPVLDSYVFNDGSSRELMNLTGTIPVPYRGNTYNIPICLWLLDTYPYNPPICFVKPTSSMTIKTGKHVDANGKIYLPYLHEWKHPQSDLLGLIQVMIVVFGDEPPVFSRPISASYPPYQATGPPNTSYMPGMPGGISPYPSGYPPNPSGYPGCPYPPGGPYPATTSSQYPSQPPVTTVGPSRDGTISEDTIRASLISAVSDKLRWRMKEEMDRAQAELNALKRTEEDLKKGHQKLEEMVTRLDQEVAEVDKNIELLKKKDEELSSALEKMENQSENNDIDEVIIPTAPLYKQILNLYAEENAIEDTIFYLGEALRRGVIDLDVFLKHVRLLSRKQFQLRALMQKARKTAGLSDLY
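Steps: Tsg101 binding domain dispensed (10 uM final), compounds pinned in DMSO, FITC-labeled PTAP-motif peptide added (50 nM final); after 20 min binding at room temperature, polarization measured.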
* hit, by the source's call; ? = inconclusive; / = no result given; [ ] = another dose, or the depositor's remark. Compounds with a hit are over-represented: about 0.37% of the library has one in this group of screens. Unless noted, calls come from the whole dose curve; as a rule, active = well fitted curve in the direction sought with a large enough effect; inconclusive = small, poorly fitted or top-dose-only effect, or another doubt; inactive = no such curve, though single readings can be large; an effect the other way counts as inactive or inconclusive.

SMILES	CBFb-RUNX1 inh	AT treatment	IMPase Li inh	PTAP TSG101 blk
O=C(CCC1CCCCC1)Nc1c[nH]c(=O)[nH]c1=O	4.4%	2.3%	3.8%[38.3 µM]	-11.6%
COc1cc2nc(C)sc2cc1SC	6.6%	39.8µM*	-15.7%[38.3 µM]	-7.3%
Cc1ccccc1NC(=O)Cn1nnc(-c2ccc(N3CCOCC3)cc2)n1	2.2%	0.6%	10µM*	-6.6%
C[C@]12CC[C@@H]3c4ccc(OC(=O)c5ccccc5)cc4CC[C@H]3[C@@H]1CC[C@@H]2O	2.0%	17.8µM*	6.9%	0.9%
COc1ccc(CC(=O)OCc2cc3cccc(C)c3[nH]c2=O)cc1	6.3%	17.3%	?	-4.4%
c1ccc2c(c1)-c1cccc3c1c-2cc1ccccc13	?	26.9%	-22.2%	/
CC(=O)Nc1ccccc1OCC(=O)NC(C)c1ccc(F)cc1 (stereo unspecified)	-0.6%	7.4%	2.8%	-3.4%
COc1ccc2nc3c(cc2c1)c(NC(=O)C1CCCO1)nn3CC(C)C (stereo unspecified)	29.5%	35.5µM*	3.6%[38.3 µM]	-2.2%
CN(C)CCCN1C(=O)c2cccc3c(Br)ccc(c23)C1=O	-0.9%	0.6%	-5.6%	?
CCOC(=O)c1cc(-c2ccccc2)sc1NC(=O)CCN1C(=O)c2ccccc2C1=O	-0.3%	-3.2%	11.3%	0.4%
CCC1Oc2ccccc2C(=O)N(CC(=O)c2ccc3c(c2)OCCO3)C1=O (stereo unspecified)	/	-1.1%	/	-1.9%
COC(=O)c1cc(Br)c(=O)n(-c2cc(C)on2)c1	8.0%	3.5%	10µM*	-7.8%
COc1ccc2sc(-c3ccc(N(C)C)cc3)c(C#CCCO)c2c1	/	25.1µM*	/	0.0%
